Assay outcomes as filed in PubChem.
TDP1 cell CPT: qHTS for Inhibitors of human tyrosyl-DNA phosphodiesterase 1 (TDP1): qHTS in cells in presence of CPT | chicken DT40 Tdp1-/-;hTDP1 cells + 20 nM CPT, ATP luminescence, 48 h | AID 686979, 2013 | actives 12% (n = 420,000) | Potency, µM (highest dose often 46.2 µM), most hits filed as inhibitors; also: nearly all actives have a fitted effect of over 55% in size
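Cell growth measured by CellTiter-Glo luminescence after a minimum 48 h, 37 C compound exposure with 20 nM CPT in Tdp1-knockout DT40 cells stably expressing hTDP1, seeded 400/well; qHTS titration format.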
HT1080-NT tox: qHTS for induction of synthetic lethality in tumor cells producing 2HG: qHTS for the HT-1080-NT fibrosarcoma cell line. HT-1080-NT fibrosarcoma viability, CellTiter-Glo ATP luminescence, 48 h. Potency, µM (top dose mostly 46.1 µM), most hits filed as cytotoxic. AID 686970, 2013. actives 1.6% (n = 360,000);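 also: NT is the 2HG producing partner of a matched IDH1 knockdown line; nearly all actives have a fitted effect of over 55% in size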
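HT-1080-NT fibrosarcoma cells (2HG-overproducing), 750 cells/well in RPMI with 5% FBS, dosed after 2 h and incubated 48 h at 37C. CellTiter-Glo luminescence normalized to DMSO and no-cell wells; concentration-response curves fitted and classed.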
HT1080 IDH1KD tx: qHTS for induction of synthetic lethality in tumor cells producing 2HG: qHTS for the HT-1080-IDH1KD cell line. HT-1080 IDH1 knockdown viability, ATP luminescence, 48 h. Potency, µM (titrated, usually from 46.1 µM), hits mostly cytotoxic. actives 2% (n = 360,000)
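Assay cells: HT-1080 with IDH1 knockdown, 750 per well, RPMI/5% FBS. Exposure: 48 h at 37 °C following 2 h pre-incubation. Read: CellTiter-Glo luminescence; fitted concentration-response, curve class assigned.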
HepG2 tox-1: qHTS for Inhibitors of TGF-b: Cytotox Counterscreen; HepG2 CAGA-GFP viability, ATP luminescence, 18 h; Potency, µM (top dose mostly 46.1 µM), hits mostly cytotoxic; actives 0.76% (n = 410,000); AID 588856, 2011
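CellTiter-Glo luminescence gave cytotoxicity after 18 hours at 37 degrees C. The cells were HepG2 CAGA-GFP in 1% FBS DMEM, stimulated with 500 pg/mL TGF-beta after compound addition. %Activity was normalised to no-cell wells (complete cell-killing) and DMSO (no toxicity), and curves were fitted and classified.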
TDP1 cell noCPT: qHTS for Inhibitors of human tyrosyl-DNA phosphodiesterase 1 (TDP1): qHTS in cells in absence of CPT; DT40 Tdp1-/- hTDP1 cells, no CPT, ATP luminescence, 48 h; Potency, µM (series often up to 46.2 µM), usual class: inhibitors; actives 15% (n = 420,000); AID 686978, 2013; also: nearly all actives have a fitted effect of over 55% in size
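Compound effects on proliferation are scored in DT40 Tdp1-/-;hTDP1 cells in the absence of CPT. ATP levels (CellTiter-Glo luminescence) are recorded after a ≥48 hr, 37 °C incubation.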
TGFb inhibitor: qHTS for Inhibitors of TGF-b | HepG2 CAGA-GFP TGF-b/SMAD3 reporter, GFP fluorescence, 18 h; TGF-beta stimulated, 500 pg/mL final | actives 1.2% (n = 410,000) | Potency, µM (titrated, usually from 46.1 µM), hits mostly inhibitors; also: nearly all actives have a fitted effect of over 65% in size
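Smad-responsive CAGA-GFP expression was quantified in HEPG2 cells exposed to compounds and 500 pg/mL final TGF-beta for 18 h at 37 degrees C; unstimulated wells defined full inhibition.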
TGFb CAGA inh: qHTS for Inhibitors of TGF-b: Confirmation of Cherry Picks. shares compounds with TGFb inhibitor. actives 63% (n = 1,600). Potency, µM (highest dose often 46.1 µM), hits mostly inhibitors. HepG2 CAGA-GFP TGF-b reporter, GFP fluorescence, 18 h; cells stimulated with TGF-beta, 500 pg/mL; also: nearly all actives have a fitted effect of over 65% in size
HepG2 tox-2: qHTS for Inhibitors of TGF-b: Cytotox Counterscreen for Cherry Picks; shares compounds with TGFb inhibitor; HepG2 CAGA-GFP viability, ATP luminescence, 18 h; cells stimulated with TGF-beta, 500 pg/mL; Potency, µM (titrated, usually from 46.1 µM), hits mostly inhibitors; actives 27% (n = 1,600); also: nearly all actives have a fitted effect of over 70% in size
CCL64 TGFb inh: qHTS for Inhibitors of TGF-b: CCL64 Cells Orthogonal Assay for Cherry Picks; Potency, µM (titrated, usually from 46.1 µM), most hits filed as inhibitors; CCL64 CAGA-GFP reporter, TGF-b stimulated, GFP fluorescence, 18 h; shares compounds with TGFb inhibitor; AID 720536, 2013; actives 41% (n = 1,600); also: nearly all actives have a fitted effect of over 65% in size
TGFb COP inh: qHTS for Inhibitors of TGF-b: Hit Validation in HepG2 Cells using COP promoter. shares compounds with TGFb inhibitor. HepG2 COP-GFP TGF-b reporter, GFP fluorescence, 18 h; cells stimulated by added recombinant TGF-beta. Potency, µM (highest dose often 46.1 µM), usual class: inhibitors. actives 3% (n = 1,600). AID 720537, 2013; also: nearly all actives have a fitted effect of over 70% in size
Hits are given with their value; - = inactive; ? = inconclusive; . = no result given. Shown are actives, neighbours in structure and some others; about 17% of the full set was active somewhere. Calls follow the shape of the dose curve; as a rule, active = well fitted curve in the direction sought with a large enough effect; inconclusive = small, poorly fitted or top-dose-only effect, or another doubt; inactive = no such curve, though single readings can be large; an effect the other way counts as inactive or inconclusive.

SMILES	TDP1 cell CPT	HT1080-NT tox	HT1080 IDH1KD tx	HepG2 tox-1	TDP1 cell noCPT	TGFb inhibitor	TGFb CAGA inh	HepG2 tox-2	CCL64 TGFb inh	TGFb COP inh
O=C(/C=C/c1ccccc1)CCN1CCOCC1	0.92µM	?	18µM	10µM	1.5µM	7.1µM	2.6µM	7.3µM	10µM	?
Cc1ccc(COC(=O)c2nn(C)c(=O)c3ccccc23)cc1	?	-	?	-	13µM	?	?	-	-	-
Cc1ccc(NC(=O)c2ccc([N+](=O)[O-])s2)cc1S(=O)(=O)N1CCOCC1	16µM	?	21µM	-	16µM	7.1µM	6.5µM	?	?	-
C=CCC[C@H](Cc1ccc(F)cc1)C(=O)OC[C@H](C)NC(=O)[C@@H](CC=C)CC(=O)N[C@H](CO)Cc1ccccc1	?	-	-	-	?	-	.	.	.	.
O=C(Nc1ccc(F)cc1)c1nc(S(=O)(=O)Cc2ccccc2)ncc1Cl	2.1µM	23µM	15µM	7.1µM	1.6µM	5µM	3.3µM	15µM	2.6µM	?
CCN(CC(O)Cn1c2ccccc2c2ccccc21)S(=O)(=O)c1ccc(C)cc1 (stereo unspecified)	29µM	-	-	-	?	10µM	21µM	?	?	-
COc1ccc(-n2nc3ccc(NC(=O)c4ccc(C#N)cc4F)cc3n2)cc1Cl	-	.	.	-	-	-	.	.	.	.
COCc1cc(CN2CCCC(C(=O)c3cccc(C(F)(F)F)c3)C2)ccc1OC (stereo unspecified)	?	-	-	-	?	?	.	.	.	.
COc1cccc(CNc2nc3cc(-c4ccc(C)cc4)sc3c(=O)n2C)c1OC	16µM	-	?	-	18µM	10µM	2.6µM	?	12µM	-
CCN(CC)CC(C)(C)C(=O)/C=C/c1ccc(/C=C/C(=O)C(C)(C)CN(CC)CC)cc1	0.517µM	5.8µM	1.64µM	5.01µM	0.411µM	4.47µM	3.26µM	3.26µM	4.61µM	?
O=C(COC(=O)/C=C/c1cccc(Br)c1)Nc1ccc(Cl)cn1	-	-	-	-	-	-	.	.	.	.
COc1cccc(/C=N/NC(=O)c2ccncc2)c1OC(=O)c1ccc(Br)cc1	?	?	?	-	?	?	?	-	?	-
C[C@@H](O)[C@H]1C(=O)N2C(C(=O)O)=C(S[C@@H]3CN[C@H](CNS(N)(=O)=O)C3)[C@H](C)[C@H]12	?	.	.	.	-	.	.	.	.	.
COc1cc2c(C(=O)NCCN(C)C)cn(CC(C)C)c(=O)c2cc1OC	-	-	?	-	-	-	.	.	.	.
C[C@@H](CSc1ccc(Br)cc1)CN1CC[C@H](C(C)(C)C)CCC1=O	?	-	-	-	?	?	.	.	.	.
